# Test results reported in PubChem BioAssay (NCATS).
# Several values for one entry are separate records, joined by “and”; a condition that tells them apart may be missing. Equal entries are not always repeated. Inconclusive results are not listed. Unmarked numbers belong to inactive results. Activity calls are given as the source filed them. The call rests on the fitted dose curve; in most records, active means well fitted cell-killing curve with a large enough effect; inconclusive means small, poorly fitted or top-dose-only effect; inactive means flat fitted curve, though single readings scatter.
# Test: Cell Viability - LYMP2-019 (AID 973);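 further: cells exposed to compound for 24 h at 37 °C; nearly all actives have a fitted effect of over 55% in size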;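 on activity change, negative = cytotoxicity: 0% = DMSO alone and full effect = 92 µM tetraoctylammonium bromide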
# Settings: LYMP2-019 lymphoblastoid cell line viability; series mostly up to 92.2 µM; activity change, negative = cytotoxicity: at the top concentration
# In short: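 Cytotoxicity is scored as a concentration-dependent drop in cellular ATP after cells (2500/well) receive compound for 24 hr at 37 C. Tetraoctylammonium bromide serves as positive control.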
# Potency means the concentration at half of the fitted maximal effect.
Compound,"activity change, negative = cytotoxicity",Potency
CCCN(CCC)C(=O)SCC,-2.05%,
COc1ccc2nc(N)sc2c1,-8.74%,
ClCCCl,-9.95%,
CCC(O)OC(O)CC (stereo unspecified),,inactive
C=Cc1ccccc1Cl,-2.35%,
c1ccc2c(c1)c1cccc3ccc4cccc2c4c31,-2.72%,
Cc1cccc([N+](=O)[O-])c1C,0.37%,
CCCCCCCCO,-11.8%,
CC(C)=CCCC(C)CCO (stereo unspecified),-10.3%,
O=[N+]([O-])c1cccc(Cl)c1Cl,-1.95%,
CCO[Si](CCCN)(OCC)OCC,-8.5%,
Clc1cc(Cl)c(Cl)cc1Cl,-8.19%,
CCO,-3.57%,
C=CC(=O)OCCOCCOCCOCCOC(=O)C=C,,25.1 µM (active) and 31.6 µM (active)
Clc1cc(Cl)c(Cl)c(Cl)c1Cl,-1.82%,
CCCCC(CC)CN (stereo unspecified),,inactive
O=NO,,inactive
c1ccc2c(c1)[nH]c1ccccc12,0.497%,
OCCNCCO,-5.1%,
Nc1ccc(Cl)cc1Cl,-14.4%,
CCC(C)c1ccccc1O (stereo unspecified),,inactive
CC1=CC(C)(C)Nc2ccccc21,,inactive
CN(C)C=O,,inactive
Cc1ccc(N)c([N+](=O)[O-])c1,-13.5%,
CCCCOCCO,,inactive
CC(=O)OC/C=C(\C)CCC=C(C)C,-4.55%,
